Bioassay records deposited in PubChem BioAssay by National Center for Advancing Translational Sciences (NCATS).
An excerpt weighted towards active compounds, which were near 21% of everything screened.
Shiga toxin inh = A qHTS for Small Molecule Inhibitors of Shiga Toxin; Vero cells, Shiga toxin protein synthesis inhibition reporter; inhibition, % at 38.7 µM; 290,000 tested, 9.2% active; AID 2315, 2010; in the data active = inhibition mostly above about 28%, no sharp cut-off; inactive = mostly below about 43%
CHX counter = Cycloheximide Counterscreen for Small Molecule Inhibitors of Shiga Toxin; cell reporter, cycloheximide protein synthesis inhibition counterscreen; max response, %; 300,000 tested, 12% active; AID 2314, 2010; in the data active = max response mostly above about 13%, no sharp cut-off; inactive = mostly below about 14%; also: read at 38.3 µM for the half of the compounds with a filed dose
Pf growth 48h = Primary qHTS for delayed death inhibitors of the malarial parasite plastid, 48 hour incubation | AID 504832, 2011 | Potency, µM (titrated, usually from 28.7 µM), actives largely listed as inhibitors | P. falciparum luciferase growth in erythrocytes, 48 h | 310,000 tested, 5.9% active; active = well fitted inhibition curve with a large enough effect; inconclusive = small, poorly fitted or top-dose-only effect, or another doubt; inactive = no such curve, though single readings can be large or run the other way
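Luciferase-expressing P. falciparum in infected erythrocytes (2% hematocrit, 0.1% parasitemia final) in RPMI 1640/0.5% Albumax were exposed to compound for 48 hours at 37 C, 5% CO2; growth read as luminescence.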
SARS PLpro yeast = qHTS of Yeast-based Assay for SARS-CoV PLP. 330,000 tested, 0.19% active. S. cerevisiae expressing SARS-CoV PLpro, growth rescue. Potency, µM (top dose mostly 32.9 µM), actives largely listed as activators; also: nearly all actives have a fitted effect of over 55% in size
Pf growth 96h = Primary qHTS for delayed death inhibitors of the malarial parasite plastid, 96 hour incubation; P. falciparum luciferase reporter growth, 96 h; Potency, µM (titrated, usually from 28.7 µM), hits mostly inhibitors; 320,000 tested, 6.9% active; AID 504834, 2011; active = well fitted inhibition curve with a large enough effect; inconclusive = small, poorly fitted or top-dose-only effect, or another doubt; inactive = no such curve, though single readings can be large or run the other way
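Luminescence readout: decreased luciferase signal marks inhibited growth of reporter-expressing P. falciparum in infected red cells (2% hematocrit, 0.05% parasitemia final), exposed to compound two generations (96 h, 37 C, 5% CO2).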
NS1 inh = qHTS Assay for Inhibitors of Influenza NS1 Protein Function. 270,000 tested, 0.4% active. AID 2326, 2010. Potency, µM (highest dose often 46.1 µM); also: actives are rising curves; nearly all actives have a fitted effect of over 50% in size
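A cell-based growth assay was used: compounds that relieve NS1-induced slow growth of budding yeast raise OD600. Assay medium was yeast nitrogen base with ammonium sulphate and -URA supplement, pH 6.0, with 2% galactose.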
Hits are given with their value; i = inactive; ? = inconclusive; nt = no result shown; [ ] = remark or other dose. Unless noted, calls follow the shape of the full dose curve.

SMILES	Shiga toxin inh	CHX counter	Pf growth 48h	SARS PLpro yeast	Pf growth 96h	NS1 inh
CC(=O)c1cccc(NC(=O)NCc2cccnc2)c1	i	i	i	nt	i	i
Cc1cccc(N2CCN(C(=O)c3c(-c4ccccc4)noc3C)CC2)c1C	i	i	?	i	10µM	i
COc1ccc(C2C(C(=O)c3ccc(C)o3)=C(O)C(=O)N2Cc2cccnc2)cc1OC (stereo not given)	i	i	i	i	i	i
CSCCC(NS(=O)(=O)c1ccccc1F)C(=O)NCc1cccs1 (stereo not given)	nt	nt	i	i	i	nt
O=C(CCc1ccccc1)N1CCCC(Nc2ccc(F)cc2)C1 (stereo not given)	i	i	?	i	?	i
COc1cc(C)c(N(C(C)=O)c2ccccc2)c(C)c1	i	i	5.86µM	i	nt	?
CCN1C(=O)[C@H]2[C@@H](c3ccc(Cl)cc3)N3C(=O)CN(CC4CC4)C(=O)[C@@]3(C)[C@H]2C1=O	i	i	i	i	i	i
CC12CCC(C(=O)Nc3ccc4c(c3)OCCO4)(OC1=O)C2(C)C (stereo not given)	94	47	i	i	nt	i
O=C(NCCc1ccc(Cl)cc1)c1n[nH]c2ccccc12	40	i	i	i	i	nt
COCCCNC(=O)CN(c1ccc(OC)cc1)S(=O)(=O)c1ccc(NC(C)=O)cc1	i	i	?	i	?	i
COc1cccc(C(=O)NC2CC3CCCC(C2)N3CC(=O)Nc2ccc(N(C)C)cc2)c1 (stereo not given)	i	i	?	i	12µM	i
O=C(NNC(=S)Nc1cccc(Cl)c1)c1ccccc1	42	27	i	?	?	i
CNC(=S)NNC(=O)c1sccc1OCc1ccc(C)cc1	i	i	i	i	i	i
Cc1csc(=Nc2ccccc2)n1C	i	22	i	i	i	nt
O=C(CCN1CCC(c2cccs2)=N1)c1cccs1	69	42	i	i	i	i
COc1ccc(-c2coc3cc(O)c(OC)cc3c2=O)cc1	nt	nt	i	i	i	nt
Cn1c(=O)c(-[n+]2ccccc2)c([O-])c2ccccc21	i	i	nt	?	i	i
CCN(CC)S(=O)(=O)c1cccc(NC(=O)C(=O)c2c(-c3ccccc3)cc3ccccn23)c1	i	i	nt	i	7.4µM	i
Nc1ccc(-c2nc3ccc(-c4nc5ccc(N)cc5[nH]4)cc3[nH]2)cc1	i	i	nt	nt	nt	i
CCc1c(C)nc2cc(-c3ccc(OC)cc3)[nH]n2c1=O	130.4	32.4	?	i	i	i
Cc1ccc(C(=O)NC(C)c2ccccc2)o1 (stereo not given)	i	i	i	i	i	i
Cc1nnc(C)c2c(C)n(C(C)c3ccccc3)c(C)c12 (stereo not given)	i	i	8.3µM	i	i	i
Cc1cc(N2CCN(c3ccccc3)CC2)nc(-n2nc(C)cc2C)n1	i	i	3.7µM	i	i	i
C=CCN(CC=C)C(=O)C1CCN(Cc2ccc(OCc3ccccc3)cc2)CC1	nt	18	?	i	i	i
COc1ccc2oc(=O)c(C(=O)OCc3ccccc3)cc2c1	i	22.5	i[0.00184 µM]	i	i	i
SMILES	Shiga toxin inh	CHX counter	Pf growth 48h	SARS PLpro yeast	Pf growth 96h	NS1 inh
CCOc1cc(/C=N/NC(=O)c2ccccc2-n2cccc2)ccc1O	nt	nt	i	i	i	nt
Fc1ccc(NC(=S)N2N=CCC2c2ccccc2)cc1 (stereo not given)	61	80	nt	i	i	i
Cn1cc(CCC(=O)N2CCCC(CCC(=O)NCc3ccccc3F)C2)cn1 (stereo not given)	i	i	i	i	?	i
COc1cccc(/C=N/Nc2ccc(S(=O)(=O)O)cc2)c1O	i	i	i	i	i	i
COc1ccc(OC)c(Nc2nc(NCCO)c3ccccc3n2)c1	i	i	2.08µM	i	?	i
Cc1ccccc1C(=O)NC(=S)Nc1sc2c(c1C#N)CCCC2	i	i	i	i	i	?
NS(=O)(=O)c1ccc(NC(=O)CSc2ncn[nH]2)cc1	i	i	i	i	i	nt
Cc1ccc(NC2(c3nnnn3-c3c(C)cccc3C)CCCCC2)cc1	i	i	13µM	i	?	i
c1csc(-c2noc(CN3CCOCC3)n2)c1	41	31	i	i	i	i
COc1ccc(-n2c(C)cc(/C=C3/SC(=S)N(C)C3=O)c2C)cc1	i	i	i	i	0.329µM	i
Cc1cc(NC(=O)CSc2nnc(-c3ccccc3)o2)no1	i	i	?	i	11.7µM	nt
COc1cccc(C(=O)Nc2cc(C(=O)NCc3ccc(C)cc3)ccc2N2CCC3(CC2)CC(c2ccccc2)=NO3)c1	i	i	?	i	1.3µM	i
Cc1ccc2c(c1)C(=O)c1ccccc1CS2=O (stereo not given)	i	i	i	i	i	i
CCOc1ccc(N(CC(=O)NCc2ccco2)S(=O)(=O)c2ccc(OC)c(OC)c2)cc1	i	i	12µM	i	i	i
O=S1(=O)CCC(n2nccc2-c2ccccc2)C1 (stereo not given)	i	i	i	i	i	i
c1ccc(CN2CCN(Cc3cn4cccnc4n3)CC2)cc1	i	i	i	i	?	nt
COc1cc2ncnc(NCc3cccc(F)c3F)c2cc1OC	i	i	nt	i	?	i
Cc1ccc(C)c(COC(=O)c2cc([N+](=O)[O-])ccc2N2CCOCC2)c1	nt	nt	?	i	?	nt
Cc1ccc(C)c(OCCn2c(=O)c3c(ncn3C3CCCC3)n(Cc3ccccc3)c2=O)c1	i	i	12µM	i	2.6µM	i
Cn1c(=O)c(C=Nc2ccccc2)c(O)c2ccccc21	i	i	?	i	i	i
O=C(Nc1ccc2c(c1)CCC2)c1cnc(Cl)c(Cl)c1	103	67	i	i	i	nt
Cc1ccc(S(=O)(=O)NC(=O)c2ccc(-c3ccc(C)c4ccccc34)o2)cc1	i	i	i	i	i	i
Cn1c(SCC(=O)CC(=O)Nc2ccccc2)nnc1-c1ccc(O)cc1	i	i	i	i	11.7µM	?
O=C(NCc1ccncc1)C(=O)N/N=C/c1ccccn1	i	i	i	i	i	i
CCCCCC1(C)NC(=S)N(c2ccccc2)N1 (stereo not given)	i	20	i	i	i[5.75 µM]	nt
CC(NC(=O)CSc1nnc(-c2cccnc2)n1N)c1ccccc1 (stereo not given)	i	i	i	i	?	i
O=C(CCCCl)NC(=S)Nc1ccc(CN2CCOCC2)cc1	i	12.7	i	i	?	i
Cc1cc(C(=O)Nc2cccc([N+](=O)[O-])c2C)cs1	i	26	i	i	i	i
COc1cccc(N2CCN(C(=O)CCNS(=O)(=O)c3ccc4c(c3)c(=O)n(C)c(=O)n4C)CC2)c1	i	i	?	i	i	nt
